Hit rate of the full screen: of about 65,000 compounds, about 3,600 (5.5%) were called active. For the sample, actives were picked, then their nearest neighbours and some compounds at random. A number with no mark means an inactive call.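 How the source made its calls: active means at 10 µM, mean starting fluorescence two-fold or more over control wells; inactive means the rest.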
Assay: intrinsic fluorescence of library compounds, ex339/em460 – biochemical, MLSMR library, data from DPM-DC assay, artefact control, profiling panel (AID 709);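 further: signal is the first read of a kinetic run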
Details: compound autofluorescence, ex339/em460 nm, NADH buffer; at 10 µM; active compounds read high

SMILES | fluorescence fold increase
O=C(O)C1CSC(c2cccnc2)N1 (stereo not given) | 1.05
COc1ccc(C(=O)CC2C(=O)N(C)C(=O)N(C)C2=O)cc1 | 1.08
O=C(c1cc2nc(-c3ccccc3)cc(-c3ccccc3)n2n1)N1CCC2(CC1)OCCO2 | 2.35 (active)
CCc1cccc2c(C#N)cn(CC(=O)N3CCOCC3)c12 | 1.27
CCC/C(=N\O)c1c[nH]c2ccccc12 | 1.08
COc1ccc(CCn2c(O)c(C=NC3CC3)c(=O)[nH]c2=O)cc1OC | 1.06
CC1(C)C(c2ccccc2)=NC(c2cccnc2)=[N+]1[O-] | 1.1
CCOC(=O)C(O)(c1ccc(NC(=O)c2ccco2)c(OC)c1)C(F)(F)F (stereo not given) | 1.11
COC(=O)COc1cc(C)cc2oc(=O)c3c(c12)CCCC3 | 2.2 (active)
CCOC(=O)C1=C(C)OC(N)=C(C(=O)OC)C12C(=O)Nc1ccc(Br)cc12 (stereo not given) | 1.1
CCOC(=O)c1c(N)n(Cc2ccccc2)c2nc3ccccc3nc12 | 4.96 (active)
CCOC(=O)CC1=C(C(=O)OCC)C2(C(=O)N1)C(C(=O)OC)=C(N)Oc1ccccc12 (stereo not given) | 1.12
OC(CNC1CCCCC1)c1ccccc1 (stereo not given) | 1.04
CCOC(=O)c1c(-c2ccccc2)oc2ccc(OC(=O)N(C)C)cc12 | 3.72 (active)
O=C(c1cc(-c2ccncc2)nc2ccccc12)N1CCC2(CC1)OCCO2 | 1.11
CCOC(=O)c1c(C)c(C(=O)N2CCC3(CC2)OCCO3)c(C)n1CC | 1.05
CC1=C(C(=O)Nc2ccccc2)SCCO1 | 1.08
N[C@@H](Cc1c[nH]c2ccccc12)c1nnc(SCc2c(F)cccc2Cl)o1 | 1.15
Cc1cccc(-n2c(C)nc3cc(C(=O)N4CCC5(CC4)OCCO5)ccc32)c1 | 1.13
CN1CCN(C(=O)COc2ccc(C(C)(C)C)cc2Br)CC1 | 1.12

Reference: PubChem BioAssay AID709 (SRMLSC, 2007)
